# Data published in PubChem BioAssay AID1578 (Sanford-Burnham Center for Chemical Genomics, 2009).
# Out of some 290,000 compounds screened, about 3,000 (1%) were called active. This excerpt belongs to a sample that is enriched for actives. Values without a mark were called inactive. Rule as the data show it: active = inhibition mostly above about 36% (no sharp cut-off); inactive = mostly below about 34%.
# Assay: NOD1 signaling inhibitors, primary screen, cell-based, luminescence, uHTS (AID 1578);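 also: HEK-293T reporter cells stimulated with the NOD1 agonist gamma-tri-DAP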
# Details: NOD1-driven NF-kB luciferase reporter cells, at 4 µM, active compounds read high
row,SMILES,inhibition
1,COC(=O)CN1C(=S)N(Cc2ccccc2)C(=O)C1CC(=O)Nc1ccc(Br)cc1 (stereo unspecified),28.8%
2,O=C(NCCOc1ccccc1)c1ccc2c(c1)OCO2,55.9% (active)
3,CCC(C(=O)NC1CC(C)(C)NC(C)(C)C1)c1ccccc1 (stereo unspecified),-18.7%
4,CCOc1ccccc1C(=O)N(Cc1sccc1C)C1CCS(=O)(=O)C1 (stereo unspecified),-17.4%
5,O=C(/C=C/c1cccc([N+](=O)[O-])c1)Nc1ccccc1N1CCOCC1,-27.5%
6,Oc1c(Br)cc(/C=N/NC(=S)NCc2ccco2)cc1Br,15%
7,C=C1C(=O)O[C@H]2C[C@]3(C)C([C@@H](OC(=O)/C(C)=C/C)[C@H]12)[C@](C)(O)CC[C@H]3O (stereo partly specified),13.6%
8,CCOc1ncccc1C(=O)N1CCN(C(c2ccccc2)c2ccccc2)CC1,-13%
9,C(=N\Nc1nc2ccccc2[nH]1)/c1ccccc1,-71.3%
10,O=C(O)c1ccc(/C=C(\c2nc3ccccc3[nH]2)c2nc3ccccc3s2)cc1,4.6%
11,CCOC(=O)/C(=N\Nc1ccccc1)P(=O)(c1ccccc1)c1ccccc1,43.4% (active)
12,CCCCn1c(SCC(=O)c2ccccc2)nc2ccsc2c1=O,21.6%
13,Cc1ccc(S(=O)(=O)c2nc(S(C)(=O)=O)sc2N2CCCCC2C)cc1 (stereo unspecified),55.1% (active)
14,C=CCNCCCCOc1cccc(Br)c1,11.4%
15,COc1ccc(-c2csc(NC(=O)CCS(=O)(=O)c3ccccc3)n2)c(OC)c1,-13.4%
16,Cc1ccc(Nc2nnc(-c3ccc4c(c3)OCO4)o2)c(C)c1,-19.5%
17,O=C(N/N=C/c1cccnc1)c1ccc(CN2c3cccc4cccc(c34)S2(=O)=O)cc1,-27.8%
18,CCCCn1c(Cc2ccccc2)nnc1SCC(=O)Nc1cc(C)on1,112% (active)
19,CCOC(=O)c1[nH]cnc1C(=O)Nc1ccc([N+](=O)[O-])cc1,-7.2%
20,Cn1ncc(N2CCN(C(=O)c3ccc(Cl)cc3)CC2)c(Cl)c1=O,-21.9%
21,COc1cccc2cc(C(=O)OC3CCN(C)CC3)c(=O)oc12,-29.1%
22,O=C(Cn1cnc(S(=O)(=O)N2CCCCC2)c1)NCc1ccco1,-11.7%
23,COC(=O)c1c(NC(=O)CN2C(=O)NC3(CCC(C(C)(C)C)CC3)C2=O)sc2c1CCCCC2 (stereo unspecified),-10.4%
24,CC(=O)Nc1ccc(NC(C)=C(C#N)C#N)cc1,-12.5%

row,SMILES,inhibition
1,Cc1cc(=O)c2ccc(C(F)(F)F)cc2[nH]1,-14.1%
2,CCOC(=O)N1CCN(S(=O)(=O)N2CCCC(C(=O)NCc3ccc(F)cc3)C2)CC1 (stereo unspecified),3.3%
3,Fc1ccc2c(c1)C(c1ccncc1)=NNC(c1ccccc1)=N2,16%
4,CCOC(=O)NC(=O)/C(N=Nc1cc(C)cc(C)c1)=C(\C)O,-20.5%
5,COc1ccc(C(=O)Nn2c(SCC(=O)NCc3ccco3)nc3ccccc3c2=O)cc1,-0.3%
6,NC(=O)COc1cccc(/C=N/NC(=O)c2ccc(-n3cccc3)cc2)c1,39.2% (active)
7,CCOC(=O)N1CCC(N(CCN(C)C)C(=S)Nc2cc(Cl)cc(Cl)c2)CC1,65.6% (active)
8,Cc1cc(Cl)ccc1OC(C)C(=O)Nc1ccc(C(=O)Nc2ccccc2C(=O)O)cc1 (stereo unspecified),82.7% (active)
9,O=C(NNC(=S)Nc1ccc(Cl)c(Cl)c1)c1cccc([N+](=O)[O-])c1,-11.1%
10,O=C(CNc1ccccc1)N/N=C/c1ccc([N+](=O)[O-])o1,35%
11,CCCN1C(=S)c2ccccc2C1c1ccccc1 (stereo unspecified),35.5%
12,CCc1nc(CN2CCN(c3ccc(C(F)(F)F)cn3)CC2)c(C)[nH]1,-4.8%
13,Cc1ccc(-n2cc(-c3ccccc3)c3c(N4CCOCC4)ncnc32)cc1,20.2%
14,COc1ccc(CCC(=O)NC(C)C)cc1,-11.1%
15,CCCC[C@@H]1CNC(=S)N1CCC12CC3CC(CC(C3)C1)C2,-25.1%
16,COc1cc(NC(=O)CC(C)n2ccnc2)cc(OC)c1 (stereo unspecified),-0.2%
17,CN(C(=O)Nc1ccc(Cl)cc1)c1c2c(nn1C)CCCC2,-14.8%
18,CCOC(=O)C1=C(c2ccccc2)N=C2SCC(=O)N2C1c1ccc(OCC)c(OCC)c1 (stereo unspecified),-4%
19,O=C(NCc1ccccc1)C1CCCC1,67.7% (active)
20,Cc1c(NC(=O)c2ccc(N(Cc3ccccc3)S(C)(=O)=O)cc2)c(=O)n(-c2ccccc2)n1C,-26.8%
21,CC(=O)c1c(C)[nH]c(C(=O)OCC(=O)Nc2ccccc2Cl)c1C,51.1% (active)
22,CC(=O)Nc1cccc(Cn2cccn2)c1,11.3%
23,Cc1ccnc(Cc2ccccc2)n1,-4.5%
24,CC(C)NC(=O)CSc1nnc(-c2ccc3ncccc3c2)n1C,-3.6%

row,SMILES,inhibition
1,CCOC(=O)Cc1csc(NC(=O)CSc2ncnc3c2cnn3-c2ccccc2Cl)n1,-4.7%
2,CC(NC(=O)/C(=C\c1ccco1)NC(=O)c1ccco1)C(=O)O (stereo unspecified),-6.1%
3,Cc1nnc2n(c1=O)C(CS(=O)(=O)c1ccccc1)CS2 (stereo unspecified),9.4%
4,O=C(COC(=O)Cc1ccc(Br)cc1)NCc1ccc(F)cc1,48.2% (active)
5,COc1ccccc1/C(O)=C(\C#N)c1nc2ccccc2[nH]1,5.5%
6,CNC(=S)N/N=C/c1cc(C)ccc1C,-38.3%
7,S=c1[nH]c(-c2ccccc2)cn1-c1ccccc1,-7.1%
8,CCn1c(SCC(=O)N/N=C/c2ccccc2OCC(=O)O)nnc1-c1ccc(C)cc1,2.1%
9,Cc1ccc(S(=O)(=O)Cc2ccc(C(=O)N3CCN(c4cccc(C)c4C)CC3)o2)cc1,27.1%
10,CCSc1nnc(NC(=O)c2ccc(Br)s2)s1,-37.5%
11,CCCCCCN1Cc2ccccc2C1,5.4%
12,Cc1ccc(C(C)C)c(OCCNC(=O)c2ccccc2O)c1,-22.6%
13,Cc1ccc(OCCSCc2nnc(NC(=O)Nc3cccc(Cl)c3)s2)cc1,13.6%
14,COc1ccc(C(=O)NCCN2CCOCC2)c(OC)c1OC,4.8%
15,COc1ccc(N)c2c1C(=O)c1ccccc1C2=O,-34.4%
16,Cc1cc(C(=O)CSc2nc(N)cc(=O)[nH]2)c(C)n1-c1ccc(OC(F)F)cc1,45.3% (active)
17,COc1cc(/C=C2/SC(=O)NC2=O)ccc1OCc1ccccc1,-38.4%
18,Cc1ccc(-n2c(SCC(=O)N3CCCCC3)nc(O)c(Cc3ccccc3)c2=O)cc1,-18.9%
19,CN(Cc1nccn1C)C(=O)c1cc(COc2ccc3ncccc3c2)on1,-6.6%
20,COc1ccc(C(=O)C2CCCN(Cc3ccc4nonc4c3)C2)c(OC)c1 (stereo unspecified),-21.3%
21,O=C(NCCc1ccccc1)C(=O)NCC1OCCN1S(=O)(=O)c1ccc(Cl)cc1 (stereo unspecified),-1.1%
22,COc1ccc(S(=O)(=O)NCc2ccccc2)cc1,9.2%
23,CCOCc1c(C(=O)NC2=Nc3ccccc3NC(CC)=C2C(=O)OCC)oc2ccccc12,4.5%
24,CC[n+]1c(-c2ccccc2)csc1Nc1c(C)n(C)n(-c2ccccc2)c1=O,-17.7%

row,SMILES,inhibition
1,CC(C)(C)c1ccc(/C=N/Nc2cccc(C(=O)O)c2)cc1,-13.1%
2,CCN(CC)S(=O)(=O)c1cc([N+](=O)[O-])ccc1NNC(=O)Nc1ccc(Cl)c(Cl)c1,83.8% (active)
3,O=c1c2ccccc2cnn1-c1ccc(Cl)nn1,-19%
4,Cc1ccc(Nc2n[nH]c(C)c2[N+](=O)[O-])cc1,-38.4%
5,COc1ccc(C2(O)CCN(C(=O)NC3CCCCC3)CC2)cc1,-14.2%
6,CN(C)c1ccc(/C=N/Nc2nncc3ccccc23)cc1,15%
7,Cc1ccc2nc(N3CCN(c4cccc(C)c4C)CC3)c3nnnn3c2c1,6.9%
8,N#Cc1ccc(Oc2ccc(-c3nc4ccccc4nc3-c3ccccc3)cc2)cc1C#N,3.3%
9,COc1ccc(NC(=O)C(Cl)=C(Cl)Cl)cn1,30.7%
10,O=C(CCl)NCc1cc(-c2ccc(Cl)cc2)no1,87.7% (active)
11,CC(C)N1CC(C(=O)Nc2ccc(Cl)c([N+](=O)[O-])c2)CC1=O (stereo unspecified),-8.3%
12,O=C(CN1CCCCC1)Nc1ccc(N2CCCCCC2)cc1,-21%
13,CNC(=S)NNC(=O)c1sc2cc(C(F)(F)F)cnc2c1-c1ccccn1,-34.8%
14,CCCN(Cc1cc2cc(C)ccc2[nH]c1=O)S(C)(=O)=O,-18%
15,C=C1C(=O)O[C@@H]2[C@H]1[C@@H](OC(=O)/C(C)=C/C)C/C(C)=C\C(=O)/C=C(\C)[C@@H]2O,54.7% (active)
16,O=C(NC1CC2CCC(C1)N2Cc1ccco1)c1ccccc1 (stereo unspecified),-29.6%
17,Brc1ccc(C=Nc2ccc3c(c2)OCCOCCOCCO3)s1,-40.4%
18,Nc1nn(-c2ccccc2)c(N)c1N=Nc1ccc2c(c1)OCO2,-68.3%
19,Cc1ccccc1-n1nc2c(c1NC(=O)c1c(-c3ccccc3Cl)noc1C)CS(=O)(=O)C2,-10.3%
20,N#CC1=C(S)N(c2ccccc2)C(c2ccco2)NC1=O (stereo unspecified),68.4% (active)
21,C#CCN1C(=O)C(O)(CC(=O)/C=C/c2ccco2)c2ccccc21 (stereo unspecified),-14.4%
22,C(=C\c1ccncc1)/c1ccccc1,-7.3%
23,O=C(Nc1nc2c(F)cc(F)cc2s1)c1ccccn1,70.9% (active)
24,COc1ccc(/C=C(\C#N)c2nc3ccccc3[nH]2)cc1O,12%
